DT40 TDP1 CPT – qHTS for Inhibitors of human tyrosyl-DNA phosphodiesterase 1 (TDP1): qHTS in cells in presence of CPT | chicken DT40 Tdp1-/-;hTDP1 cells + 20 nM CPT, ATP luminescence, 48 h | Potency, µM (top dose mostly 46.2 µM), actives largely listed as inhibitors | 12% of 420,000 active; further: nearly all actives have a fitted effect of over 55% in size
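Chicken DT40 Tdp1-/- cells stably complemented with human TDP1 were seeded at 400 cells/well in medium containing 20 nM camptothecin, exposed to pin-transferred compounds, and grown at 37 °C for at least 48 hr. Viability was read as ATP luminescence.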
IL1B secr inh – qHTS for Inhibitors of Inflammasome Signaling: IL-1-beta AlphaLISA Primary Screen; activity change, % at 57.5 µM; AID 743279, 2014; THP-1 LPS/ATP IL-1B secretion, AlphaLISA, 16 h; stronger effect = lower value; 4.7% of 360,000 active; in the data active means activity change below about -50%; inconclusive means mostly about -30% to -49%
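THP-1 cells pretreated 1 hr with compounds (up to 57.5 uM final), then stimulated with LPS (250 ng/mL final) plus ATP (1.25 mM final); secreted IL-1B measured by AlphaLISA after 16 hr, decreased signal indicating inhibition.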
MCF10A rerep – A quantitative high throughput screen for small molecules that induce DNA re-replication in MCF 10a normal breast cells | MCF 10A DNA re-replication, Hoechst nuclear intensity, 48 h | Potency, µM (series often up to 46.1 µM), usual class: activators | 2.9% of 350,000 active | AID 624296, 2012; further: nearly all actives have a fitted effect of over 50% in size
BCR signal inh – qHTS Assay to Find Inhibitors of Chronic Active B-Cell Receptor Signaling. 0.05% of 340,000 active. ABC-DLBCL IkBa-CBG/CBR reporter, luminescence ratio, 4 h. AID 493014, 2011. Potency, µM (titrated, usually from 46.1 µM), actives largely listed as inhibitors; active means well fitted inhibition curve with a large enough effect in the signal ratio, with a control signal flat, not every such curve was filed as active; inconclusive means small, poorly fitted or top-dose-only effect, or effect the other way, or a change in a side signal; the % refers to the signal ratio
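Compounds up to 46 uM were incubated four hours with TMD8 cells whose green CBG68 luciferase is fused to IkappaBalpha; red CBR luminescence normalised the signal, and concentration-effect curves were fitted to fusion, red and ratio data.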
SW480 rerep – A quantitative high throughput screen for small molecules that induce DNA re-replication in SW480 colon adenocarcinoma cells. SW480 DNA re-replication, Hoechst DNA content imaging, 48 h. 1.8% of 340,000 active. Potency, µM (series often up to 46.1 µM), usual class: activators. AID 624297, 2012; further: nearly all actives have a fitted effect of over 55% in size
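DNA re-replication was detected as more nuclei of elevated Hoechst intensity after 48 hr exposure to compound (23 nL pinned per well of 250 cells).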
TDP1 cell noCPT – qHTS for Inhibitors of human tyrosyl-DNA phosphodiesterase 1 (TDP1): qHTS in cells in absence of CPT; DT40 Tdp1-/- hTDP1 cells, no CPT, ATP luminescence, 48 h; Potency, µM (top dose mostly 46.2 µM), most hits filed as inhibitors; 15% of 420,000 active; AID 686978, 2013; further: nearly all actives have a fitted effect of over 55% in size
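Compound effects on proliferation are scored in DT40 Tdp1-/-;hTDP1 cells in the absence of CPT. ATP levels (CellTiter-Glo luminescence) are recorded after a ≥48 hr, 37 °C incubation.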
A number is an active result; 0 = inactive; ? = inconclusive; - = no result shown. Sampled rows, rich in hits. Any-hit rate of the full collection: about 19%. Unless noted, the call rests on the fitted dose curve; in most records, active means well fitted curve in the direction sought with a large enough effect; inconclusive means small, poorly fitted or top-dose-only effect, or another doubt; inactive means no such curve, though single readings can be large; an effect the other way counts as inactive or inconclusive.

SMILES | DT40 TDP1 CPT | IL1B secr inh | MCF10A rerep | BCR signal inh | SW480 rerep | TDP1 cell noCPT
COc1ccc(S(=O)(=O)N2CCSC2C)cc1C (configuration not stated) | 0 | 0 | 0 | ? | 0 | 0
O=C(CCc1ccccc1)N/N=C/c1cc(Br)ccc1O | 2.59µM | 0 | ? | ? | ? | 4.11µM
CCOC(=O)c1c(-c2ccc(C)cc2)csc1NC(=O)c1cc(=O)c2cc(C)c(C)cc2o1 | 0 | - | - | - | - | 0
CC1N=C(SCC(=O)c2ccc(F)cc2)N2C(C)N=C(SCC(=O)c3ccc(F)cc3)N12 (configuration not stated) | 4.1µM | 0 | - | - | - | 4.1µM
COc1ccc(-n2nnnc2-c2cccc(OC)c2)cc1 | 0.82µM | 0 | 4.1µM | ? | 3.3µM | 0.58µM
COc1ccc(Nc2nc(-c3ccncc3)nc3ccccc23)cc1 | 20.6µM | 0 | ? | 0 | 18.4µM | 10.3µM
COc1ccc(N=C(C)C2=C(O)c3ccccc3C2=O)cc1 | 23µM | 0 | 0 | ? | 0 | ?
O=C(N/N=C/C=C/c1cccc([N+](=O)[O-])c1)c1ccncc1 | ? | 0 | 0 | 0 | 0 | ?
C(#CCN1CCCC1)CC(c1ccccc1)c1ccccc1 | ? | -64 | 13µM | 0 | 0 | 16µM
COC(=O)C(CC(C)C)N(Cc1cc(OC)cc(OC)c1)S(=O)(=O)c1ccccc1Br (configuration not stated) | ? | 0 | 0 | ? | 21µM | ?
O=C(COc1ccccc1)Nc1nc(-c2cccs2)cs1 | 0 | 0 | 0 | 0 | 0 | ?
CCC(C)(C)NC(=O)COc1ccc(C(=O)c2ccccc2)cc1 | 0 | 0 | 0 | 0 | 0 | 0
COc1cc(C2C(=O)N(C3CCCCC3)CC(=O)N2CCC2=CCCCC2)ccc1OC(C)C (configuration not stated) | 0 | - | - | 0 | - | 0
C=CCN1C(=O)/C(=C2/Sc3ccccc3N2C)SC1=Nc1ccccc1C | ? | 0 | 0 | 0 | 0 | ?
COc1c(Cl)cnn(-c2ccc(C)cc2)c1=O | ? | 0 | ? | ? | ? | 16µM
O=C(NCCN1CCOCC1)c1cc(-c2ccccc2)nc2ccccc12 | 0 | 0 | - | - | - | ?
CCc1cc(C(=O)N2CCCC(C(=O)c3cccc4ccccc34)C2)n(C)n1 (configuration not stated) | ? | 0 | 0 | 0 | 0 | 15µM
O=C(CSc1nc(-c2cccs2)nc2ccccc12)NC1CCS(=O)(=O)C1 (configuration not stated) | 0 | 0 | 0 | ? | 0 | 0
Cc1nn(C)cc1S(=O)(=O)Nc1ccc(F)c(F)c1 | 0 | 0 | 0 | 0 | 0 | 0
COc1ccc(C(CNC(=O)c2ccc(Br)o2)N2CCN(C)CC2)cc1 (configuration not stated) | 0 | 0 | 0 | 0 | 0 | 0
COc1ccc(CC(=O)Nc2c(C(=O)Nc3ccccc3F)oc3ccccc23)cc1 | 0 | - | - | - | - | 0
Cc1ccc(Cn2c(=N)c(S(=O)(=O)c3ccc(Br)cc3)cc3c(=O)n4ccccc4nc32)cc1 | 0 | 0 | 0 | 0 | 0 | 0
COc1cccc(CC(=O)Nc2ccc3c(c2)CCC3)c1 | 0 | 0 | 0 | 0 | 0 | ?
O=C(CN1C(=O)C2C3C=CC(C4CC34)C2C1=O)NCc1ccco1 (configuration not stated) | 0 | 0 | 0 | 0 | 0 | 0
Cc1nc2cc(-c3ccccc3)nn2c(C)c1CCC(=O)N1CCN(c2ccccc2)CC1 | 0 | 0 | 0 | ? | 0 | ?
SMILES | DT40 TDP1 CPT | IL1B secr inh | MCF10A rerep | BCR signal inh | SW480 rerep | TDP1 cell noCPT
COC(=O)c1ccccc1-c1ccc(C(c2c(C)[nH][nH]c2=O)c2c(C)[nH][nH]c2=O)o1 | ? | ? | 14µM | 0 | 0 | 21µM
CCOC(=O)c1ccc(NC(=O)Cn2c(=O)cc(C)c3c(C)nn(-c4ccc(CC)cc4)c32)cc1 | ? | - | - | - | - | 0
O=C1C[C@@H]2c3c(cccc3CN1Cc1ccccc1Br)C[C@@H](O)[C@H]2O | 0 | 0 | ? | - | 0 | 0
CC(C)C(=O)N1CCN(c2ccccc2NC(=O)c2ccc([N+](=O)[O-])o2)CC1 | 16.4µM | 0 | 0 | 0 | ? | ?
CCOC(=O)C1(CCC(=O)OCc2ccccc2)CCCCC1=O (configuration not stated) | 0 | 0 | 0 | - | 0 | 0
O=C(CSc1nc2c([nH]c3ccccc32)c(=O)n1-c1ccc(Cl)cc1)N1CCc2ccccc21 | 0 | - | - | - | - | 0
CN(CCOc1ccccc1)C(=S)Nc1ccc(OC(F)F)cc1 | 0 | -58 | 0 | 0 | 0 | 0
COc1ccc(/C=C/C(=O)Oc2cccc(/C=N/NC(=O)COc3c(C)cccc3C)c2)cc1 | 20.6µM | 0 | ? | ? | 0 | 14.6µM
O=C(O)CCN1CC2([N+](=O)[O-])CC=C(OCCO)C([N+](=O)[O-])(C1)C2 (configuration not stated) | 0 | 0 | 0 | 0 | 3.7µM | 0
O=C(CCl)N1CCN(C(=O)C2COc3ccccc3O2)CC1 (configuration not stated) | ? | -95 | ? | ? | ? | 3.7µM
Cc1cccc(NC(=O)Cn2c(O)c(N=NC(N)=S)c3ccccc32)c1 | 23µM | 0 | 0 | 0 | 0 | 15µM
O=C(OCC(=O)c1ccc(Cl)cc1Cl)c1ccc2c(c1)C(=O)N(c1cccc3ncccc13)C2=O | 0 | 0 | 0 | 0 | 0 | 0
CC[C@@H](C(=O)[C@@H](C)[C@@H](O)[C@H](C)CCc1ccc(C)c(O)c1C(=O)O)[C@H]1O[C@](CC)([C@H]2CC[C@](O)(CC)[C@H](C)O2)C[C@@H]1C | 2.59µM | -91.6 | ? | ? | ? | 2.31µM
O=C(c1ccccc1Cl)n1nc(-c2ccco2)nc1NCc1cccs1 | ? | - | - | - | - | 0
COc1ccc(-c2cc3ccccc3nc2N)cc1OC | 18µM | 0 | 0 | ? | ? | 21µM
Cc1ccc(NC(=O)CCc2c(C)nc3ncnn3c2C)cc1Cl | 0 | - | - | - | - | 0
O=C(NCCc1ccccc1)C1CCN(C(=O)c2sccc2-n2cccc2)CC1 | 0 | 0 | 0 | 0 | 0 | ?
Cc1cccc(Nc2nnc(SCC(=O)Nc3cccc(S(=O)(=O)N4CCCCC4)c3)s2)c1 | 23.1µM | 0 | ? | ? | 0 | 23.1µM
Cc1cc(Cl)ccc1C(=O)C1CCCN(C(=O)c2cccc(N3CCCC3=O)c2)C1 (configuration not stated) | 16µM | 0 | 0 | 0 | 0 | ?
COc1cc(-c2cc(NC=O)c3ncc(-c4cccc(C(=O)N(C)C)c4)n3c2)cc(OC)c1OC | ? | 0 | - | - | - | 15µM

Assay outcomes from PubChem.
